From ChEMBL document CHEMBL1961873, “Compounds: GSK PKIS; Assays: Nanosyn kinase panel” (2012) come the findings set out here.

Experiment [1] addresses 5'-AMP-activated protein kinase catalytic subunit alpha-2 (Homo sapiens) (UniProt P54646). The note with it: at 1 µM.
Experiment [2] addresses T1, NUAK family SNF1-like kinase 1 (Homo sapiens) (UniProt O60285).
T1 sequence (whole entry): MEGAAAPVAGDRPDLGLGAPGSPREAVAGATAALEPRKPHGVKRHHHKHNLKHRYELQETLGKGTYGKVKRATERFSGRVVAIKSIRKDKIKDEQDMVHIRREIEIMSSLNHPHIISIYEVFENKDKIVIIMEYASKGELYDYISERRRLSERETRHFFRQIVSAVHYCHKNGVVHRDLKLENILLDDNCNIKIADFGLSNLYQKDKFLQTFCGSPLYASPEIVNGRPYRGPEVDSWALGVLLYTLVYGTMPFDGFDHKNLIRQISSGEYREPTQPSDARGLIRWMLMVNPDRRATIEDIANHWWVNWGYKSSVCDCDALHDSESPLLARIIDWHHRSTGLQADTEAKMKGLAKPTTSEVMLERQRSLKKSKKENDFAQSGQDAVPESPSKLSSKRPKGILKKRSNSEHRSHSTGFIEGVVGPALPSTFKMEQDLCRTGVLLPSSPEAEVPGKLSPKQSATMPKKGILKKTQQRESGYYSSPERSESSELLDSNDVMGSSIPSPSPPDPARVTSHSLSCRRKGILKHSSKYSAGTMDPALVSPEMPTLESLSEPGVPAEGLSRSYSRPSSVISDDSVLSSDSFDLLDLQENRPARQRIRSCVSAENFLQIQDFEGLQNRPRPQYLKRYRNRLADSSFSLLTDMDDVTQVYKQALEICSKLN
The note with it: at 0.1 µM.

Experiment [3] has as its target T1, NUAK family SNF1-like kinase 1 (Homo sapiens). The note with it: at 1 µM.
In experiment [4] the target is T2, Serine/threonine-protein kinase BRSK1 (Homo sapiens) (UniProt Q8TDC3).
T2 sequence (whole entry): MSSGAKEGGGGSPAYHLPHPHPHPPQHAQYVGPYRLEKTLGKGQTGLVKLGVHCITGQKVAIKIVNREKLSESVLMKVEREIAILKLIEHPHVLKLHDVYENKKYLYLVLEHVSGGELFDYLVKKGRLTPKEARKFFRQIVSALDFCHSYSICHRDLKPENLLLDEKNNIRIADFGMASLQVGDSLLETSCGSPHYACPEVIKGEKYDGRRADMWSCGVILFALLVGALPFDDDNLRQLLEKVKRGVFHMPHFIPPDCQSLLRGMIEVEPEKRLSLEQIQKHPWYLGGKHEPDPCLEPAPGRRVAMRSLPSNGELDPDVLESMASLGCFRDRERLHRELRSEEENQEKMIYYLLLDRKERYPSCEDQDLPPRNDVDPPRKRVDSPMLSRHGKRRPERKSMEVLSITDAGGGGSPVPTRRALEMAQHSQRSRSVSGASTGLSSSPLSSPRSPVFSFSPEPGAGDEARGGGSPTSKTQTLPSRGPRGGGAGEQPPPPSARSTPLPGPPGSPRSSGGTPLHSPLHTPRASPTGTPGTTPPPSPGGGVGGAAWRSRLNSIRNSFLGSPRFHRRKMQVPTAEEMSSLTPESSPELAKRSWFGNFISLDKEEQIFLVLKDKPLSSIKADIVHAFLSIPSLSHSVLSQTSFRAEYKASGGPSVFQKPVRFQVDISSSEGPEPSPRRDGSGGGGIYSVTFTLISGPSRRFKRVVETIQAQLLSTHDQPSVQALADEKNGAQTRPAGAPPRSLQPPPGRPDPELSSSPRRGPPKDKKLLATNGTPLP
As to conditions: at 0.1 µM.

Experiment [5] addresses T2, Serine/threonine-protein kinase BRSK1 (Homo sapiens). As to conditions: at 1 µM.
Experiment [6] addresses T3, Serine/threonine-protein kinase BRSK2 (Homo sapiens) (UniProt Q8IWQ3).
T3 sequence (whole entry): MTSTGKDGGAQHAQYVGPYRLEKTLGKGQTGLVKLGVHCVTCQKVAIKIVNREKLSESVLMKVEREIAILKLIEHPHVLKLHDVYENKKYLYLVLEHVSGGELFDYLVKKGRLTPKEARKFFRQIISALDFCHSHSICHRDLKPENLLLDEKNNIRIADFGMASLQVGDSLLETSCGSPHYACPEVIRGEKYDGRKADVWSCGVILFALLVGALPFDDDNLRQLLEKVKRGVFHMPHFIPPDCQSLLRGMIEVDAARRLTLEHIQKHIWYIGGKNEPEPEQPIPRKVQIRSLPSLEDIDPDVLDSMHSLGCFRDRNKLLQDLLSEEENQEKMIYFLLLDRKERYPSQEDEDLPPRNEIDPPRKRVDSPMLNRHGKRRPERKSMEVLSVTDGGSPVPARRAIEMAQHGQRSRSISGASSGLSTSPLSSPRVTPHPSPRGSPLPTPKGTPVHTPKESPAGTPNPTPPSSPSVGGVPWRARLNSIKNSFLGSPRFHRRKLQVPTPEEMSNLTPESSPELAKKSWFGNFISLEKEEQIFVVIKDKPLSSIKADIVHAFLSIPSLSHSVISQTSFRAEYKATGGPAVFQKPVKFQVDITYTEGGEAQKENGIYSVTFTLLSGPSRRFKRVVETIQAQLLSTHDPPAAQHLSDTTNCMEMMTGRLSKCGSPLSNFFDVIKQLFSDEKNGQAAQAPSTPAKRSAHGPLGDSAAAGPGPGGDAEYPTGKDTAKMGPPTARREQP
As to conditions: at 0.1 µM.

Experiment [7] deals with T3, Serine/threonine-protein kinase BRSK2 (Homo sapiens). As to conditions: at 1 µM.
Experiment [8] deals with Calcium/calmodulin-dependent protein kinase type 1D (Homo sapiens) (UniProt Q8IU85). The note with it: at 0.1 µM.
Chain of Calcium/calmodulin-dependent protein kinase type 1D (Homo sapiens) (Q8IU85 whole entry, looked up): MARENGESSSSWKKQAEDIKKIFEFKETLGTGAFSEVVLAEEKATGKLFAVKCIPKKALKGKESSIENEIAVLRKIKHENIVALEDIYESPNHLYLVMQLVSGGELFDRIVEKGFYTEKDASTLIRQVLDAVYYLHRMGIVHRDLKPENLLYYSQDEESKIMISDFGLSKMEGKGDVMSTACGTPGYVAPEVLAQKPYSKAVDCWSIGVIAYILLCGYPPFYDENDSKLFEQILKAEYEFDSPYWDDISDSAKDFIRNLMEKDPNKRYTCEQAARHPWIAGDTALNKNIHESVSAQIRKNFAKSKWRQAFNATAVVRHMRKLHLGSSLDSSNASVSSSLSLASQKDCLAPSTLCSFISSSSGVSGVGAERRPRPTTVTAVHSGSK
Experiment [9] shares this target. The note with it: at 1 µM.
Experiment [10] addresses Calcium/calmodulin-dependent protein kinase type II subunit alpha (Homo sapiens) (UniProt Q9UQM7). As to conditions: at 0.1 µM.

Chain of Calcium/calmodulin-dependent protein kinase type II subunit alpha (Homo sapiens) (Q9UQM7 whole entry): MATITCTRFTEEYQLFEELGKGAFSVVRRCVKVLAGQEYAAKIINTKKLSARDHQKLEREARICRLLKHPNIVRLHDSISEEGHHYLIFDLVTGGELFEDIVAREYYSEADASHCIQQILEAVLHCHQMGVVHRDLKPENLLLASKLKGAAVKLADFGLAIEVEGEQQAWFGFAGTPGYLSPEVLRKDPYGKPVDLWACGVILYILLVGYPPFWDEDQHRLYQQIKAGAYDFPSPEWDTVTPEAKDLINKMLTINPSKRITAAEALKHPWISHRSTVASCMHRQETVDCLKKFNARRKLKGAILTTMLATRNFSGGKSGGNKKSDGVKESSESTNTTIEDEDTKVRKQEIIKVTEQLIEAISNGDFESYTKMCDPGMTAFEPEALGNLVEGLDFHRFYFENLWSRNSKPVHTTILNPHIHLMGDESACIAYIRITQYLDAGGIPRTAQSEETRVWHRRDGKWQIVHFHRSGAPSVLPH
Chain of 5'-AMP-activated protein kinase catalytic subunit alpha-2 (Homo sapiens) (P54646 whole entry, looked up): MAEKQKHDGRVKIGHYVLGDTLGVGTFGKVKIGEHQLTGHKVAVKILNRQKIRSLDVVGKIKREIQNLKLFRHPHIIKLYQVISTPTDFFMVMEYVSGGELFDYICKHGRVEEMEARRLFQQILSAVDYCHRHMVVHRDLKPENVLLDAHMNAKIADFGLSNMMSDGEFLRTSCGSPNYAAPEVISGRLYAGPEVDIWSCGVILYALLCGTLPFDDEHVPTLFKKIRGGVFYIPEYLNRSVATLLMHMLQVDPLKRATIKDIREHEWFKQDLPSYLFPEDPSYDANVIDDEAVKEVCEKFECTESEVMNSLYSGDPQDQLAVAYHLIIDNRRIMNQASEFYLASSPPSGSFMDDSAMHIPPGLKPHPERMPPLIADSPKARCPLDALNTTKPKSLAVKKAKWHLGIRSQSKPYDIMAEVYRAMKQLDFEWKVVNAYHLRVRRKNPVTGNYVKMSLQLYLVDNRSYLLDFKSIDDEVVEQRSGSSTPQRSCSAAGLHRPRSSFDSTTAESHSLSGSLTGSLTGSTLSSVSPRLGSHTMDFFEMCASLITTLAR

As for `COc1ccc(-c2cc(-c3c[nH]nc3-c3ccccn3)ccn2)cc1`, the inhibition in experiment [1] is 3.44%; in experiment [2] it was -7.35%; in [3], 2.48%; in [4], -0.01%; in experiment [5], 2.6%; in experiment [6], 2.08%. Also, the inhibition was 3.41% in experiment [7], 0.05% in experiment [8], -1.05% in [9] and 4.66% in experiment [10].
With `N#Cc1c(NC(=O)c2ccc(F)cc2)sc2c1CCCC2`, the inhibition in [1] was 2.24%; in experiment [2] it was -1.13%; in [3], 2.02%; in [4] it was 1.51%; in experiment [5], 1.17%; in experiment [6] it was 0.78%. Also, the inhibition in [7] worked out at 2.38%; in experiment [8], 0.76%; in experiment [9], 0.45%; in experiment [10], 0.66%.
For `COC(=O)c1sc(-n2cnc3cc(OC)c(OC)cc32)cc1OCc1ccccc1C(F)(F)F`, the inhibition amounted to 5.51% in experiment [1]; 18.4% in [2]; 47.1% in experiment [3]; 0.92% in experiment [4]; 2.12% in experiment [5]; 2.43% in [6]. Moreover, the inhibition in experiment [7] worked out at 4.63%; in [8], 0.66%; in experiment [9] it was 2.52%; in experiment [10], 5.18%.
Take `Cc1cccc2c1NC(=O)/C2=N\Nc1ccc(S(N)(=O)=O)cc1`: the inhibition in [1] worked out at 4.04%; in experiment [2], 4.52%; in experiment [3], 19%; in experiment [4], 1.12%; in experiment [5], 3.16%; in experiment [6], 0.94%. Besides, the inhibition in [7] stood at 4.49%; in experiment [8], 0.23%; in experiment [9] it was 1.75%; in experiment [10], 4.56%.
With `Clc1ccc(-c2nn3ncccc3c2-c2ccnc(Nc3ccccc3)n2)cc1`, the inhibition in experiment [1] was 2.26%; in experiment [2] it was 0.79%; in [3], 4.21%; in experiment [4], 0.06%; in experiment [5], 1.52%; in experiment [6] it was -0.16%. The inhibition is -0.21% in [7], 2.4% in experiment [8], 1.17% in experiment [9] and 0.95% in experiment [10].
As to `COc1cc(Nc2nccc(Nc3ccc4c(C)n[nH]c4c3)n2)cc(OC)c1OC`, the inhibition in experiment [1] turned out to be 5.95%; in experiment [2], 10.4%; in experiment [3] it was 35.5%; in experiment [4], 3.57%; in experiment [5], 3.29%; in experiment [6], 2.02%. The inhibition turned out to be 1.97% in experiment [7], 3.39% in experiment [8], 6.21% in [9] and 4.54% in experiment [10].
Regarding `c1cc(-c2cnn3nc(N4CCOCC4)ccc23)nc(NC2CC2)n1`, the inhibition was 7.62% in experiment [1]; 5.42% in experiment [2]; 25.6% in [3]; 2.4% in experiment [4]; 6.62% in experiment [5]; 3.67% in experiment [6]. Besides, the inhibition is 7.84% in experiment [7], 1.69% in experiment [8], 2.68% in [9] and 4.7% in [10].
With `COc1ccc(-c2cc3c(N)ncnc3o2)cc1`, the inhibition in [1] is -2.04%; in experiment [2], 2.2%; in [3], 2.41%; in experiment [4], -0.42%; in experiment [5] it was -0.34%; in [6], 0.68%. Moreover, the inhibition in experiment [7] is 1.73%; in experiment [8] it was 1.05%; in [9], 2.96%; in experiment [10], -1.62%.
With `FC(F)(F)c1cccc(-c2nn3ncccc3c2-c2ccnc(Nc3ccc4c(c3)OCCO4)n2)c1`, the inhibition in experiment [1] turned out to be 4.13%; in [2] it was 1.51%; in experiment [3], 5.87%; in [4], 3.69%; in experiment [5], 2.81%; in experiment [6], 2.37%. Also, the inhibition in [7] is 2.54%; in experiment [8], -0.54%; in [9], 1.75%; in experiment [10], 1.98%.
In the case of `COc1cc(N2CCN(C(C)C)CC2)ccc1Nc1nc(Nc2ccc(F)cc2C(N)=O)c2cc[nH]c2n1`, the inhibition was 13.2% in [1]; 66.6% in [2]; 85% in [3]; 2.21% in experiment [4]; -0.11% in experiment [5]; 0.22% in experiment [6]. Also, the inhibition is 1.71% in experiment [7], 10.9% in [8], 52.8% in [9] and 9.8% in experiment [10].
Take `COc1cccc(-n2ncc3c(N/N=C/c4ccc(F)cc4)ncnc32)c1`: the inhibition in experiment [1] is 3.2%; in experiment [2], 6.48%; in experiment [3], 16.9%; in experiment [4] it was 1.24%; in experiment [5], 12.1%; in [6], 5.29%. Besides, the inhibition was 17.8% in experiment [7], -0.29% in experiment [8], 1.05% in experiment [9] and 3.15% in experiment [10].
Turning to `CCOc1ccc2c(-c3ccnc(Nc4cccc(C(F)(F)F)c4)n3)cnn2n1`, the inhibition came out at 2.74% in [1]; 2.71% in [2]; 7.44% in experiment [3]; 1.14% in [4]; 4.56% in experiment [5]; 3.01% in experiment [6]. In addition, the inhibition in [7] was 2.66%; in [8], 1%; in experiment [9], 1.1%; in [10], 0.19%.
Consider `COC(=O)Nc1nc2ccc(S(=O)(=O)c3ccc(NC(=O)Nc4cc(C(F)(F)F)ccc4F)cc3)cc2[nH]1`, for which the inhibition in experiment [1] stood at 3.39%; in [2], 3.25%; in experiment [3], 4.84%; in experiment [4], 3.17%; in [5], 4.39%; in experiment [6], 2.33%. For the same molecule, the inhibition turned out to be 2.89% in experiment [7], 0.42% in experiment [8], 1.45% in experiment [9] and 3.34% in experiment [10].
In the case of `Fc1ccc(-c2nn3ncccc3c2-c2ccnc(Nc3ccc4c(c3)OCCO4)n2)cc1`, the inhibition was 4.39% in experiment [1]; -3.69% in experiment [2]; -0.79% in experiment [3]; 0.48% in [4]; -0.53% in [5]; 0.21% in experiment [6]. Also, the inhibition in experiment [7] was -0.44%; in experiment [8], -0.07%; in [9], 8.91%; in [10], 3.81%.
Regarding `Fc1cccc(COc2ccc(Nc3ncnc4sc(-c5ccco5)cc34)cc2Cl)c1`, the inhibition in [1] came out at 5.24%; in [2] it was 1.97%; in experiment [3], 6.27%; in [4], 0.38%; in [5] it was 7.21%; in experiment [6], 4.09%. In addition, the inhibition in [7] is 7.5%; in [8], -0.77%; in experiment [9] it was -1.08%; in experiment [10] it was 1.16%.
In the case of `NS(=O)(=O)c1ccc(Nc2ncc(-c3ccccc3)o2)cc1`, the inhibition came out at 9.24% in experiment [1]; 10.7% in experiment [2]; 37.2% in experiment [3]; 1.52% in experiment [4]; 15.3% in experiment [5]; 2.58% in [6]. The inhibition was determined as 17% in experiment [7], 0.42% in [8], 0.85% in experiment [9] and 4.27% in experiment [10].
Consider `CC(C)COC(=O)c1ccc2c(c1)/C(=C/Nc1ccc(S(N)(=O)=O)cc1)C(=O)N2`, for which the inhibition in [1] amounted to 36.3%; in [2], 29.6%; in [3] it was 75.6%; in experiment [4], 5.38%; in experiment [5], 38%; in experiment [6], 10.1%. Also, the inhibition was determined as 50.1% in experiment [7], 1.82% in experiment [8], 7.89% in experiment [9] and 0.26% in experiment [10].
